The record followed here is PubChem BioAssay (EPA / NIEHS).

Test [1] is described as follows: ATG_DR4_LXR_CIS: Attagene CIS-FACTORIAL HepG2 Assay for human Liver X Receptor (LXR), DR4 submotif (AID 2282929). The settings on record: HepG2 Attagene DR4 cis-reporter, mRNA transcription; AC50: actives raise or lower the signal unless noted; outcome: actives raise or lower the signal unless noted. The essentials:
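Cells were transfected with multiple reporter transcription units, exposed to chemicals for 24 hours, then lysed for RNA. Reporter mRNA induction was measured by RT-PCR with capillary electrophoresis detection and fitted in both directions relative to DMSO.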

For test [2], the target named is Aryl hydrocarbon receptor (Homo sapiens) (UniProt P35869). Kind of test: ATG_Ahr_CIS: Attagene CIS-FACTORIAL HepG2 Assay for human Aryl Hydrocarbon Receptor (Ahr) (AID 2282930). The settings on record: HepG2 AhR cis-factorial reporter transcription; actives raise or lower the signal. The essentials: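 Following 24 h of chemical dosing, transfected HepG2 liver cells with cis-driven reporter units were lysed for RNA; reporter mRNA was quantified via RT-PCR and capillary electrophoresis, and responses fitted bidirectionally from DMSO.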

Test [3] is described as follows: ATG_AP_1_CIS: Attagene CIS-FACTORIAL HepG2 Assay for human Activator Protein 1 (AP-1) (AID 2282931). Conditions: HepG2 Attagene cis-factorial AP-1 reporter mRNA; actives raise or lower the signal. The method, boiled down: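 Endogenous transcription-factor activity in human HepG2 liver cells is read through a cis-promoter reporter transcript, sampled 24 h after dosing. Detection uses RT-PCR with capillary electrophoresis; values come from bidirectional fitting relative to DMSO.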

Test [4] in a line: ATG_AP_2_CIS: Attagene CIS-FACTORIAL HepG2 Assay for human Activator Protein 2 (AP-2) (AID 2282932). Conditions: HepG2 AP-2 cis-reporter, Attagene transcription factor profiling; AC50: actives raise or lower the signal unless noted; outcome: actives raise or lower the signal unless noted. The essentials:
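HepG2 cells were transiently transfected with multiple cis-promoter reporter transcription units and dosed for 24 h. Reporter mRNA was measured by RT-PCR with capillary electrophoresis fluorescence; bidirectional fits relative to DMSO baseline.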

Test [5] in a line: ATG_BRE_CIS: Attagene CIS-FACTORIAL HepG2 Assay for human Bone Morphogenetic Protein (BMP) Response Element (BRE) (AID 2282933). The settings on record: HepG2 BMP response element reporter, Attagene transcription factor profiling; actives raise or lower the signal. The method, boiled down:
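Gain- or loss-of-signal was derived by bidirectional fitting against DMSO controls. The signal came from reporter mRNA, measured by RT-PCR and capillary electrophoresis, in HepG2 cells transiently carrying multiple reporter units and dosed for 24 h.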

In test [6] the target is Transcription factor E2F1 (Homo sapiens) (UniProt Q01094). Put plainly: ATG_E2F_CIS: Attagene CIS-FACTORIAL HepG2 Assay for human E2F Transcription Factor 1 (AID 2282935). The settings on record: HepG2 Attagene cis-reporter, E2F reporter RNA transcripts; actives raise or lower the signal. The essentials:
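HepG2 cells transiently transfected with multiplexed cis-element reporter units, dosed for 24 h. Reporter mRNA measured by RT-PCR, 6-FAM primer-extension labeling, HpaI digestion and capillary electrophoresis; bidirectional fit versus DMSO baseline.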

Test [7] in a line: ATG_E_Box_CIS: Attagene CIS-FACTORIAL HepG2 Assay for human Enhancer Box (E-box) (AID 2282936). Conditions: HepG2 E-box cis-reporter transcription, actives raise or lower the signal. The essentials: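 HepG2 cells transiently transfected with multiplexed cis-element reporter units sensing endogenous transcription factor activity; 24 h compound exposure. Reporter mRNA measured by RT-PCR, 6-FAM primer extension, HpaI digestion and capillary electrophoresis; bidirectional fit versus DMSO.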

Test [8] can be described thus: ATG_M_61_CIS: Attagene CIS-FACTORIAL HepG2 Assay for M61 Transcription Factor (Internal Marker) (AID 2282937). The settings on record: HepG2 Attagene CIS-FACTORIAL M61 internal marker reporter; actives raise or lower the signal. The essentials: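 Cells were transfected with reporter units under cis-regulatory promoters, treated with chemicals for 24 h, then lysed for RNA. Reporter transcripts were quantified by RT-PCR and capillary electrophoresis, and activity was fitted bidirectionally against DMSO.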

A short description of test [9]: ATG_EGR_CIS: Attagene CIS-FACTORIAL HepG2 Assay for human Early Growth Response 1 (EGR1) (AID 2282938). Conditions: HepG2 Attagene CIS-FACTORIAL EGR reporter mRNA; actives raise or lower the signal. The method, boiled down:
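Endogenous TF activity in HepG2 liver cells was gauged through cis-promoter reporter constructs transiently transfected. After 24 h dosing, reporter mRNA was quantified by RT-PCR and capillary electrophoresis, and curves fitted in both directions versus DMSO.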

The nature of test [10]: ATG_M_19_CIS: Attagene CIS-FACTORIAL HepG2 Assay for M19 Transcription Factor (Internal Marker) (AID 2282939). The settings on record: HepG2 Attagene CIS-FACTORIAL M19 internal marker reporter; actives raise or lower the signal. The method, boiled down:
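Following a 24 h exposure, RNA from transfected HepG2 cells was reverse-transcribed, PCR-amplified with reporter-specific primers, end-labelled with 6-FAM and HpaI-digested before capillary separation. Values represent gain or loss versus DMSO.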

The nature of test [11]: ATG_ERE_CIS: Attagene CIS-FACTORIAL HepG2 Assay for Estrogen Response Element (ERE) (AID 2282940). Conditions: HepG2 ERE cis-reporter, Attagene RNA transcript; actives raise or lower the signal. The method, boiled down: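 HepG2, transient cis-reporter units, 24 h exposure. RNA isolated, oligo(dT) RT, reporter-specific PCR, FAM extension, HpaI cut, CE detection. Gain/loss-of-signal vs DMSO.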

Test [12] is described as follows: ATG_Ets_CIS: Attagene CIS-FACTORIAL HepG2 Assay for human Erythroblast Transformation Specific (ETS) (AID 2282941). Conditions: HepG2 ETS cis-reporter transcription; AC50: actives raise or lower the signal unless noted; outcome: actives raise or lower the signal unless noted. The essentials: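 After transient cis-reporter transfection, HepG2 cells receive test chemical for 24 h. Reporter mRNA levels, measured by RT-PCR and capillary electrophoresis fluorescence, are analysed bidirectionally relative to the DMSO baseline.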

The target of test [13] is Hepatocyte nuclear factor 3-beta (Homo sapiens) (UniProt Q9Y261). Put plainly: ATG_FoxA2_CIS: Attagene CIS-FACTORIAL HepG2 Assay for human Forkhead box A2 (FOXA2) (AID 2282942). The settings on record: HepG2 cis-reporter transcription factor activity, 24 h; actives raise or lower the signal. The essentials:
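Endogenous transcription factor activity was read in HepG2 cells carrying transiently transfected cis-promoter reporter units. After 24 h dosing, reporter mRNA was quantified by RT-PCR and capillary electrophoresis, and values fitted bidirectionally versus DMSO.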

A short description of test [14]: ATG_FoxO_CIS: Attagene CIS-FACTORIAL HepG2 Assay for human Forkhead box O (FoxO) (AID 2282943). Conditions: HepG2 Attagene cis-reporter, FoxO element, mRNA; actives raise or lower the signal. The method, boiled down: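 24 h chemical exposure, HepG2 with transient cis-MRTU transfection. RNA extraction, oligo(dT) RT, reporter-specific PCR, primer-extension labelling, HpaI digestion, CE fragment analysis; bidirectional fit, DMSO baseline.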

Test [15] can be described thus: ATG_GATA_CIS: Attagene CIS-FACTORIAL HepG2 Assay for human GATA Binding Protein (AID 2282944). Conditions: HepG2 GATA cis-element reporter, Attagene multiplex mRNA; actives raise or lower the signal. The essentials:
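DMSO serves as negative control and baseline for bidirectional fitting of reporter mRNA changes. HepG2 cells bearing transiently transfected cis-promoter reporters were exposed 24 h; transcripts detected via RT-PCR and capillary electrophoresis.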

Test [16] is described as follows: ATG_GLI_CIS: Attagene CIS-FACTORIAL HepG2 Assay for human Zinc Finger Protein GLI1 (AID 2282945). The settings on record: HepG2, Attagene cis-factorial reporter mRNA, GLI element; actives raise or lower the signal. The method, boiled down: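 HepG2 cells transiently transfected with cis-promoter multiplexed reporter units report endogenous transcription factor activity. After 24 h chemical exposure, reporter mRNA was quantified by RT-PCR, 6-FAM labelling, HpaI digestion and capillary electrophoresis, with bidirectional fitting against DMSO.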

Test [17] deals with Bile acid receptor (Homo sapiens) (UniProt Q96RI1). Put plainly: ATG_IR1_CIS: Attagene CIS-FACTORIAL HepG2 Assay for human Nuclear Receptor Subfamily 1 Group H Member 4 (NR1H4), IR1 submotif (AID 2282946). The settings on record: IR1 reporter transcription, actives raise or lower the signal. The method, boiled down:
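Transient MRTU transfection, HepG2; 24 h dosing; RNA → RT-PCR → 6-FAM primer extension → HpaI digest → capillary electrophoresis fluorescence. Gain/loss of signal fitted relative to DMSO.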

The nature of test [18]: ATG_GRE_CIS: Attagene CIS-FACTORIAL HepG2 Assay for human Glucocorticoid Response Elements (GRE) (AID 2282947). The settings on record: HepG2 GRE cis-reporter, Attagene multiplex mRNA; AC50: actives raise or lower the signal unless noted; outcome: actives raise or lower the signal unless noted. The essentials:
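HepG2 cells transiently transfected with multiple cis-promoter reporter units measure endogenous TF activity; 24 h compound exposure. Reporter mRNA quantified by RT-PCR, FAM labelling, HpaI digestion and capillary electrophoresis; bidirectional fit vs DMSO baseline.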

Test [19] is described as follows: ATG_ISRE_CIS: Attagene CIS-FACTORIAL HepG2 Assay for human Interferon Regulatory Factor 1 (IRF1) binding to an Interferon-Stimulated Response Element (ISRE) (AID 2282948). Conditions: HepG2 ISRE cis-reporter (Attagene), mRNA transcription readout; actives raise or lower the signal. The essentials: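 Quantitation relies on labelled RT-PCR fragments separated by capillary electrophoresis. Human HepG2 cells bearing cis-promoter reporter constructs were treated 24 h; DMSO served as baseline for bidirectional fitting.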

Active and inactive are the calls of the source. The calls were made as follows: active = hit-call score of the fitted dose curve at least 0.9, where 1 is the maximum; inactive = score below 0.9.

Chain of Aryl hydrocarbon receptor (Homo sapiens) (P35869 whole entry, looked up): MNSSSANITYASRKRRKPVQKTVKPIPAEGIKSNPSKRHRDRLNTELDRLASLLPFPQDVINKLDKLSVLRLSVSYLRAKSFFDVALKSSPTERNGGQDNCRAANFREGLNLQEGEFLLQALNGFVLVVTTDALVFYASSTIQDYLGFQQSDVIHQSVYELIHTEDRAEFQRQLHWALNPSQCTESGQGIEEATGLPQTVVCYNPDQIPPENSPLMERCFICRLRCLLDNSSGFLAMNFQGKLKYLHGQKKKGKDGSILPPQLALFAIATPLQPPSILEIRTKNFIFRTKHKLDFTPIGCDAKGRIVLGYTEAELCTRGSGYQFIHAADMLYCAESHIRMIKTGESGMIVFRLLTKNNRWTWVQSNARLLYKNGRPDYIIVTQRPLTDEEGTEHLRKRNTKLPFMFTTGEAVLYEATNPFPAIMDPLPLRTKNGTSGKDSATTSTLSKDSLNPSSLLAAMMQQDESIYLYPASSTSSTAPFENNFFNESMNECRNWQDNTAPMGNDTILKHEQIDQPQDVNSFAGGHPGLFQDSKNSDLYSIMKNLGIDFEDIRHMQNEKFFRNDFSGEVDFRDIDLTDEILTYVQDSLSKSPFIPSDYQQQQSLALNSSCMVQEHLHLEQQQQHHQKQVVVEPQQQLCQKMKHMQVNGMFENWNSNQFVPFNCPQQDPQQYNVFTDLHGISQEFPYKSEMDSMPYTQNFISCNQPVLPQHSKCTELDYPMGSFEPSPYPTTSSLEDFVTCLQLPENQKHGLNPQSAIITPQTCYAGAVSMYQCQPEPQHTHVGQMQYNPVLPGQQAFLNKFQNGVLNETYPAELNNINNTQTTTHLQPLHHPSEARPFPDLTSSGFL
Chain of Transcription factor E2F1 (Homo sapiens) (Q01094 whole entry, looked up): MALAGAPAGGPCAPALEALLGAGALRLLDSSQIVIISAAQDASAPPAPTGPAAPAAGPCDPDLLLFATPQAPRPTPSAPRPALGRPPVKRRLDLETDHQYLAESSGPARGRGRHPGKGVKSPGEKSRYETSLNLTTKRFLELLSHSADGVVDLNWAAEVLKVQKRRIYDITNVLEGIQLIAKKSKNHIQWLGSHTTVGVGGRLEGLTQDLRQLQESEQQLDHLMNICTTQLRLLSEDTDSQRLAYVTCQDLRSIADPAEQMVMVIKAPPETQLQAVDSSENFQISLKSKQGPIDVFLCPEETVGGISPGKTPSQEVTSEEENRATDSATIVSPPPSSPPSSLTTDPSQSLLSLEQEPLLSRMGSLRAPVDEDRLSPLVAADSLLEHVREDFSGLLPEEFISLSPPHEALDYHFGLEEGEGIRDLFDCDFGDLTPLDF
Chain of Hepatocyte nuclear factor 3-beta (Homo sapiens) (Q9Y261 whole entry, looked up): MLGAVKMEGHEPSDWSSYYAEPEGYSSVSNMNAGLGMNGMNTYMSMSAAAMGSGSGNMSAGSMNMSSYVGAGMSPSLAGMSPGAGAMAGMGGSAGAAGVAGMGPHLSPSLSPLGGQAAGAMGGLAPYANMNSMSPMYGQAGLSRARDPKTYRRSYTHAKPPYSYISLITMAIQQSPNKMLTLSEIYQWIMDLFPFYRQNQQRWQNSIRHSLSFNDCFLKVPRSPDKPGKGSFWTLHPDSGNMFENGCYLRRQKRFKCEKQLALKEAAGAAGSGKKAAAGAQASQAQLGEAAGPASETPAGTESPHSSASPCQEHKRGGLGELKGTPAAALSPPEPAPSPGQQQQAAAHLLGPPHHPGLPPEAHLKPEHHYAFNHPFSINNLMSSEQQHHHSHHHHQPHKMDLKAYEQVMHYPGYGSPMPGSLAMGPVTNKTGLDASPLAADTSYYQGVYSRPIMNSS
Chain of Bile acid receptor (Homo sapiens) (Q96RI1 whole entry, looked up): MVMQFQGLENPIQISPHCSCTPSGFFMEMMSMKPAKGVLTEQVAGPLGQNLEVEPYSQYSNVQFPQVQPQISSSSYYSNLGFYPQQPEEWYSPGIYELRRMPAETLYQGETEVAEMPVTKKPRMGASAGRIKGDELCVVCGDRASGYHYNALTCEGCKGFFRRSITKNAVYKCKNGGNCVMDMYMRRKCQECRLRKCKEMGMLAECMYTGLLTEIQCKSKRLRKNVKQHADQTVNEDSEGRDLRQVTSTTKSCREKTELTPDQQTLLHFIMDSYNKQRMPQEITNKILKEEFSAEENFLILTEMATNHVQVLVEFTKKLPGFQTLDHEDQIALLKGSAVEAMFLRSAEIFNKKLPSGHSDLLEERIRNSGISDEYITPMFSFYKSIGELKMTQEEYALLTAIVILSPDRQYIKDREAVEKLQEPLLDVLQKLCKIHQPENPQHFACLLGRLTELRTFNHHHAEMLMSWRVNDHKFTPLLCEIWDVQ

In the case of `CCCCCCOC(=O)c1ccc(O)cc1`, the half-maximal activity concentration (AC50) (in general, the concentration at which the activity in the assay is half-maximal) in test [1] was 41.8 µM (active); in [3] it was 50.4 µM (active); in test [4] it was 54.9 µM (active); in test [7], 51.6 µM (active); in test [9], 52.2 µM (active); in [11] it was 8.86 µM (active). Also, the half-maximal activity concentration (AC50) was 54.1 µM (active) in test [12], 60.3 µM (active) in test [16] and 47.5 µM (active) in test [17]. In addition, the call in test [2], in test [5], in [6], in test [8], in test [10] and in [13] was inactive. In addition, the molecule was called inactive in [14], in test [15], in test [18] and in test [19].
With `CCCCCCCCCCCCOC(=O)c1cc(O)c(O)c(O)c1`, the concentration at half-maximal activity (AC50) is 6.4 µM (active) in test [1], 11.1 µM (active) in test [3], 2.92 µM (active) in test [7] and 11.1 µM (active) in test [19]. For the same molecule, the result in test [2], in test [4], in test [5], in test [6], in [8] and in test [9] was inactive. The outcome in test [10], in test [11], in test [12], in test [13], in [14] and in [15] was inactive. Further, the call in test [16], in test [17] and in [18] was inactive.
As for `CCCCCCCCCCCCCCCC(=O)OC`, the molecule was called inactive in test [1], in test [2], in test [3], in test [4], in test [5] and in test [6]. Also, the result in [7], in test [8], in test [9], in [10], in test [11] and in [12] was inactive. For the same molecule, the molecule was called inactive in test [13], in test [14], in test [15], in test [16], in [17] and in [18]. The call in [19] was inactive.
